The values below come from ChEMBL document CHEMBL1157539, “Thousands of chemical starting points for antimalarial lead identification” (Nature, 2010).

Structures are written as SMILES.

The test system of the test is Plasmodium falciparum. Briefly: GSK_TCMDC: Inhibition of Plasmodium falciparum 3D7 in whole red blood cells, using parasite LDH activity as an index of growth. Test compounds present at 2uM. Type of test: functional.
The compound `Cc1c(CCNC(=O)CCCN2CC(C)CC(C)C2)c2ccccc2n1C.Cl` (stereo not given) displayed an Inhibition of 87%.

Consider `CC(Cc1ccc(Cl)cc1)Nc1nc(NC2CCCC2)nc(N2CCC(C#N)(c3ccccc3)CC2)n1` (stereo not given), for which the Inhibition was determined as 99%.

As to `OC(CNc1ccnc(Nc2ccccc2)n1)c1cccc(C(F)(F)F)c1` (stereo not given), the Inhibition is 100%.

Regarding `Cc1ccccc1C1CCN(C2CCC(NC(=O)c3cc4cc(Cl)ccc4o3)CC2)CC1` (stereo not given), the Inhibition stood at 89%.

`Cc1nc2ccc3ccc(CNc4ccc5c(c4)CN([C@H](CCC(=O)O)C(=O)O)C5=O)cc3c2c(=O)[nH]1` returned an Inhibition of 87%.

Take `Cc1ccc(Nc2ccnc(Nc3ccc(C)c(F)c3)n2)cc1O.Cl`: the Inhibition is given as 100%.

On to `COc1ccc(NS(=O)(=O)c2cccc(C(=O)Nc3ccc(C(F)(F)F)cc3)c2)cc1N1CCN(CC(C)C)CC1.O=C(O)C(F)(F)F`, for which the Inhibition is on record as 94%.

In the case of `CCC(CC)(Cc1ccccc1)NC(=O)[C@H](CC1CCCCC1)Nc1ccc(C#N)c2ccccc12.O=C(O)C(F)(F)F`, the Inhibition is recorded as 95%.

Compound `CC1CC1C(=O)NC1CCN(CC2(c3ccccc3)CCCCC2)CC1` (stereo not given) had an Inhibition of 97%.

Consider `Cc1ccc(Nc2nc3cc(N(C)c4ccnc(Nc5cccc(CCS(C)(=O)=O)c5)n4)ccc3n2C)cc1.O=C(O)C(F)(F)F`, for which the Inhibition is on record as 99%.

As for `CC(C)CCn1c(Sc2ccc([N+](=O)[O-])cc2C(F)(F)F)nnc1-c1ccccc1Cl`, the Inhibition was determined as 99%.

With `O=C(Nc1cccc(-c2ccc(-c3nc4cc(C(F)(F)F)ccc4[nH]3)cc2)c1)Nc1ccc(F)c(F)c1F`, the Inhibition is recorded as 100%.

The compound `c1ccc(OCCOc2ccc(Nc3ccnc4cc5ccccc5cc34)cc2)cc1` had an Inhibition of 100%.

`O=C(/C=C/c1ccc(Cl)c(Cl)c1)NCCCCCN1CCC(NC(=O)c2cc(Cl)ccc2F)CC1`: the Inhibition came out at 92%.

Take `COc1cccc(CN(C(=O)Nc2ccccc2F)[C@H]2C[C@H]3C(=O)Nc4cc(F)ccc4C(=O)N3C2)c1`: the Inhibition worked out at 93%.

Compound `CN1CCC(N2CCN(c3ccc4c(=O)nc(CCc5cccc(F)c5F)n(CC(=O)N(C)Cc5ccc(-c6ccc(C(F)(F)F)cc6)cc5)c4n3)CC2)CC1.O=C(O)C(O)C(O)C(=O)O` displayed an Inhibition of 100%.

Compound `CN1CCN(Cc2c(O)ccc3c(=O)c(Oc4ccc(C(C)(C)C)cc4)c(C(F)(F)F)oc23)CC1` showed an Inhibition of 99%.

`COc1ccc(Nc2nc(NC3CCN(Cc4ccccc4)CC3)cc(-c3ccncc3)n2)cc1` came in with an Inhibition of 88%.

`O=C(NC1CCN(Cc2cccc(C(F)(F)F)c2)CC1)c1ccc(-c2cccc(Cl)c2)s1.O=C(O)C(F)(F)F` showed an Inhibition of 89%.

`COc1ccc(C2CC(c3cccs3)=NN2C(=O)COc2cccc3c2CCCC3O)cc1OC` (stereo not given) came in with an Inhibition of 93%.

`COc1ccc(NC(=O)NC2CCN(CCCCCNC(=O)/C=C/c3ccc(Cl)c(Cl)c3)C2)c(OC)c1` (stereo not given) registered an Inhibition of 96%.

`CCOC(=O)COc1cccc(CNc2ccc3nc(N)nc(N)c3c2)c1` came in with an Inhibition of 100%.

With `CN(C)c1ccc(CN2CCC(NC(=O)c3ccc(-c4ccccc4Cl)s3)CC2)cc1.O=C(O)C(F)(F)F`, the Inhibition turned out to be 82%.

For the compound `N#Cc1ccc(N(CCOC(=O)c2ccccc2)Cc2ccccc2C(F)(F)F)cc1C(F)(F)F`, the Inhibition was 92%.

For `CC(=O)Nc1ccc(C(=O)Nc2cccc(-c3cccc(-c4nc5cc(C(F)(F)F)ccc5[nH]4)c3)c2)cn1`, the Inhibition is reported as 100%.

`N=C(N)Nc1nc(-c2cccc(NC(=O)NCc3cccc4ccccc34)c2)cs1` showed an Inhibition of 100%.

The compound `CCNC(=O)N1CCN(c2nc(-c3ccccc3)nc(COC)c2Cc2ccc(C)cc2)CC1` had an Inhibition of 95%.

Turning to `Cc1nc2c(s1)c(=O)cc(CCc1cccc(F)c1F)n2CC(=O)N(Cc1ccc(-c2ccc(C(F)(F)F)cc2)cc1)C1CCN(C(C)C)CC1.O=C(O)C(O)C(O)C(=O)O`, the Inhibition is listed as 100%.

`CCOC(=O)c1c(CSc2ccccc2)oc2cc(CN(C)C)c(O)c(Cl)c12` came in with an Inhibition of 99%.

Regarding `CCOc1cc(C)ccc1C1CCN(CCCCNC(=O)c2ccc(-c3ccc(C(F)(F)F)cn3)cc2)CC1.Cl`, the Inhibition is listed as 99%.

Turning to `CCN(CCO)CCCC(C)Nc1ccnc2cc(Cl)ccc12.O=S(=O)(O)O` (stereo not given) [HYDROXYCHLOROQUINE SULFATE], the Inhibition worked out at 99%.

Take `O=[N+]([O-])c1ccc2nc(Nc3ccc(Cl)c(Cl)c3)c(Nc3ccc(Cl)c(Cl)c3)nc2c1`: the Inhibition is recorded as 100%.

`CCCCCCCC1CC(CC(=O)Nc2ccnc3ccc(OC)cc23)CN1C(=O)OC(C)(C)C` (stereo not given): the Inhibition is 100%.

With `CN(C)CCCNCc1ccc(-c2ccc(CNCCOc3ccccc3)cc2)cc1.O=C(O)C(F)(F)F`, the Inhibition amounted to 100%.

`Cc1ccc(CNC(=N)NC(=O)c2nc(Cl)c(NCc3ccc(Cl)cc3)nc2N)c(C)c1` gave an Inhibition of 100%.

Compound `COc1cc(F)c2ncc(Cl)c(CCN3CCC(NCc4ccc5c(c4)NC(=O)CS5)CC3)c2c1.Cl` returned an Inhibition of 100%.

The compound `CCCS(=O)(=O)N1CCC(CO)(Cc2ccccc2C(F)(F)F)CC1` had an Inhibition of 97%.

As to `CCCCCCN1CCN(Cc2cccc(NC(=O)c3cccc(OCC)c3)c2)CC1.O=C(O)C(F)(F)F`, the Inhibition turned out to be 85%.

In the case of `CCCCCN1CCCC(CNS(=O)(=O)c2cccc(C(=O)Nc3ccc(C(F)(F)F)cc3)c2)C1.O=C(O)C(F)(F)F` (stereo not given), the Inhibition amounted to 96%.

Regarding `O=C(Nc1ccc(N2CCN(Cc3cccc(F)c3)CC2)cc1)c1cccs1.O=C(O)C(F)(F)F`, the Inhibition stood at 95%.
